# Source: paper PMC7862700, “An all-to-all approach to the identification of sequence-specific readers for epigenetic DNA modifications on cytosine”
# Assays:
# Assay in all cases: DAPPL (digital affinity profiling via proximity ligation, sequencing); 10 mM Tris-HCl pH 7.5, 50 mM NaCl, 1 mM DTT, 4% glycerol, room temperature, 30 min; GST-TFs on glutathione beads, 16-mer random dsDNA library, 0.1% formaldehyde crosslink after washing; high values mean tight binding
# FLI1 = target: T1, FLI1 (Homo sapiens, UniProt Q01543 1-452); conditions: protein: recombinant; tags: N-terminal GST; dsDNA, one strand shown
# T1 sequence: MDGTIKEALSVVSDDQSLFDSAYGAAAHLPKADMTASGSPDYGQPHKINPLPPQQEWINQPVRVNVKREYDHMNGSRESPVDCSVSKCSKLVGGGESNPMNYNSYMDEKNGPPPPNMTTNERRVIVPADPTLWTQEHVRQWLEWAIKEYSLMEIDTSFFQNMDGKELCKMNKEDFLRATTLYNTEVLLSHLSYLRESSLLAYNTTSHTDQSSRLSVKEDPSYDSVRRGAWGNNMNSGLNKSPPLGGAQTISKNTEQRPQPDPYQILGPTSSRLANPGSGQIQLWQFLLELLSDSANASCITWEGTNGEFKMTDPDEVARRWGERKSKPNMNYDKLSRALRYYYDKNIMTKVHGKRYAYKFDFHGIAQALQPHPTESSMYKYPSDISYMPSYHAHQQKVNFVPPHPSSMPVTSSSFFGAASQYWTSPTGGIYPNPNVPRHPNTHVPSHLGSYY
# Summary of the method: (§1)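 Each value of binding signal is a hexamer's read frequency for a factor divided by the same hexamer's frequency in the tag-only sample. Barcoded, bead-captured GST fusions of human transcription factors made in yeast were pooled with that sample and incubated with 200 nmole of a random double-stranded 16-mer DNA library in Tris/NaCl/DTT/glycerol buffer at room temperature for 30 min. Washing, 0.1% formaldehyde crosslinking, proximity ligation, PCR and Illumina NextSeq500 sequencing followed.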
# ELK1 = target: T2, ELK1 (Homo sapiens, UniProt P19419 1-428); conditions: protein: recombinant; tags: N-terminal GST; dsDNA, one strand shown
# T2 sequence: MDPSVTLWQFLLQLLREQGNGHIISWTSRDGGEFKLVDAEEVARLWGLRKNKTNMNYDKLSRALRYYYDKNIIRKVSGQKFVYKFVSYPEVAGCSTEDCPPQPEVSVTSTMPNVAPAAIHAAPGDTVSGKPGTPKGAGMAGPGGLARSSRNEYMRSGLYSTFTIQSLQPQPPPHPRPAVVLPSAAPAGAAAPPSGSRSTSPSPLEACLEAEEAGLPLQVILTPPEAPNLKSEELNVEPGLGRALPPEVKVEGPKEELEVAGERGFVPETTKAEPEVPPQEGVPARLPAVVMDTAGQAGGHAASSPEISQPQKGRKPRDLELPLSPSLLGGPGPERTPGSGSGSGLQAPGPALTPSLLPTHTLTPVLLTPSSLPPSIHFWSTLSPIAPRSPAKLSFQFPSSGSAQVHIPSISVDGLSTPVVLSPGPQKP
# Summary of the method: as §1
# GABPA = target: T3, GABPA (Homo sapiens, UniProt Q06546 1-454); conditions: protein: recombinant; tags: N-terminal GST; dsDNA, one strand shown
# T3 sequence: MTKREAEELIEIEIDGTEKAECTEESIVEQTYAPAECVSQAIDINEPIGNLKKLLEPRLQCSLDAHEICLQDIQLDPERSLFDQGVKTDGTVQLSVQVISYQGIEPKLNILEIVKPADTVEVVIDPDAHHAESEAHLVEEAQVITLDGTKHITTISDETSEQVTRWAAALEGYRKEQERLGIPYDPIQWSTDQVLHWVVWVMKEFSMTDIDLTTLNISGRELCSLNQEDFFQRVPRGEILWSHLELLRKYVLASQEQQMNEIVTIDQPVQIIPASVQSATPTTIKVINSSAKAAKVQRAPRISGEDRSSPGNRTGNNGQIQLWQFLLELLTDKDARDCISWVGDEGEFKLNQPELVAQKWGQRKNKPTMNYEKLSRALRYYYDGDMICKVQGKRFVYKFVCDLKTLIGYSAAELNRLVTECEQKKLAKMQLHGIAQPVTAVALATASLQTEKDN
# Summary of the method: as §1
# ERG = target: T4, ERG (Homo sapiens, UniProt P11308 1-479); conditions: protein: recombinant; tags: N-terminal GST; dsDNA, one strand shown
# T4 sequence: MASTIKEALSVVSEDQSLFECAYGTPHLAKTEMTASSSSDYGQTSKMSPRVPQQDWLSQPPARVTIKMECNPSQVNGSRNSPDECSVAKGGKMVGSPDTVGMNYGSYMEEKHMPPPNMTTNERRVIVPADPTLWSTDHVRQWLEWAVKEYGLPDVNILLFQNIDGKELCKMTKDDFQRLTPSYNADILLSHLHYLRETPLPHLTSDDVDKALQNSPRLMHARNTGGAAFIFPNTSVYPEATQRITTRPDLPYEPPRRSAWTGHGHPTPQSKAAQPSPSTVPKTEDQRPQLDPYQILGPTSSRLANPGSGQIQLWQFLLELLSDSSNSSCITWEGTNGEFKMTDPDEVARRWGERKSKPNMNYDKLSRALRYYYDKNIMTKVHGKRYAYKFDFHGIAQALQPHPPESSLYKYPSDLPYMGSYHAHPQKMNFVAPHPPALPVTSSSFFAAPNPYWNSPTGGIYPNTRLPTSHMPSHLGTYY
# Summary of the method: as §1
# ELF1 = ELF1 (Homo sapiens, UniProt P32519 1-619); conditions: protein: recombinant; tags: N-terminal GST; dsDNA, one strand shown
# Summary of the method: as §1
# EHF = target: T5, EHF (Homo sapiens, UniProt Q9NZC4 1-300); conditions: protein: recombinant; tags: N-terminal GST; dsDNA, one strand shown
# T5 sequence: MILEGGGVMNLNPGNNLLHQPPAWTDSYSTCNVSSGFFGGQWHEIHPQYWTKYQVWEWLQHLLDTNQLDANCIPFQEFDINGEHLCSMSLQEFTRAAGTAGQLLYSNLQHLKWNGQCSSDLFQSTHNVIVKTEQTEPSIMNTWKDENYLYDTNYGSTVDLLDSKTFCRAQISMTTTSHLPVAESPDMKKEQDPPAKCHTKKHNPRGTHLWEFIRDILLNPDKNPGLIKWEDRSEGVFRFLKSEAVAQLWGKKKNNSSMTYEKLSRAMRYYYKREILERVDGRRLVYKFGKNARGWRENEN
# Summary of the method: as §1
# SPI1 = SPI1 (Homo sapiens, UniProt P17947 1-270); conditions: protein: recombinant; tags: N-terminal GST; dsDNA, one strand shown
# Summary of the method: as §1
# SPIB = SPIB (Homo sapiens, UniProt Q01892 1-262); conditions: protein: recombinant; tags: N-terminal GST; dsDNA, one strand shown
# Summary of the method: as §1
# ELK3 = target: T6, ELK3 (Homo sapiens, UniProt P41970 1-407); conditions: protein: recombinant; tags: N-terminal GST; dsDNA, one strand shown
# T6 sequence: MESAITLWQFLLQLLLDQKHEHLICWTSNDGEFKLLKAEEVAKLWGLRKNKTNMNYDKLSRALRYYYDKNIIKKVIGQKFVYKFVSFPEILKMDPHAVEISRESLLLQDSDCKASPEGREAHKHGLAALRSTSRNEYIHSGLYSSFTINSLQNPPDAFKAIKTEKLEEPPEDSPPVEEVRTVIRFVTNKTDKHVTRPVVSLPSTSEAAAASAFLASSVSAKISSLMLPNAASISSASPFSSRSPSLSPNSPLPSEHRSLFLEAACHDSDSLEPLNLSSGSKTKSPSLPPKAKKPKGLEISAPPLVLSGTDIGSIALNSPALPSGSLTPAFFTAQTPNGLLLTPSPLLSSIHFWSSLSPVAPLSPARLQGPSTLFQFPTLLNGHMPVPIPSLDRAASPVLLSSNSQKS
# Summary of the method: as §1
# FEV = target: T7, FEV (Homo sapiens, UniProt Q99581 1-238); conditions: protein: recombinant; tags: N-terminal GST; dsDNA, one strand shown
# T7 sequence: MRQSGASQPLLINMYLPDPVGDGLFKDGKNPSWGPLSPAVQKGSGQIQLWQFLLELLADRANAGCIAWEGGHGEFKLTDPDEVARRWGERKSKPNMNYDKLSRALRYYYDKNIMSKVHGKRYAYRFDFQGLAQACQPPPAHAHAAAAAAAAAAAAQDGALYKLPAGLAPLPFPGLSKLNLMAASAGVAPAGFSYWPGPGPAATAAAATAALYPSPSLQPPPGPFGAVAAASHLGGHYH
# Summary of the method: as §1
# ETV5 = ETV5 (Homo sapiens, UniProt P41161 1-510); conditions: protein: recombinant; tags: N-terminal GST; dsDNA, one strand shown
# Summary of the method: as §1
# HSF1 = HSF1 (Homo sapiens, UniProt Q00613 1-529); conditions: protein: recombinant; tags: N-terminal GST; chain copies: 3; dsDNA, one strand shown
# Summary of the method: as §1
# SPIC = target: T8, SPIC (Homo sapiens, UniProt Q8N5J4 1-248); conditions: protein: recombinant; tags: N-terminal GST; dsDNA, one strand shown
# T8 sequence: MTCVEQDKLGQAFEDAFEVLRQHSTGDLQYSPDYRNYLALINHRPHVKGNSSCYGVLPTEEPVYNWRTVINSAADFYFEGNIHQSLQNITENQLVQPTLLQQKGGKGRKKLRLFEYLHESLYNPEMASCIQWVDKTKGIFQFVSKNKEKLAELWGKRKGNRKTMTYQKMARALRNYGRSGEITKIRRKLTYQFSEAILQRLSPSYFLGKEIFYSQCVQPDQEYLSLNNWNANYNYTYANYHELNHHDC
# Summary of the method: as §1
# ELF4 = ELF4 (Homo sapiens, UniProt Q99607 1-663); conditions: protein: recombinant; tags: N-terminal GST; dsDNA, one strand shown
# Summary of the method: as §1
# ELK4 = target: T9, ELK4 (Homo sapiens, UniProt P28324-2 1-405); conditions: protein: recombinant; tags: N-terminal GST; dsDNA, one strand shown
# T9 sequence: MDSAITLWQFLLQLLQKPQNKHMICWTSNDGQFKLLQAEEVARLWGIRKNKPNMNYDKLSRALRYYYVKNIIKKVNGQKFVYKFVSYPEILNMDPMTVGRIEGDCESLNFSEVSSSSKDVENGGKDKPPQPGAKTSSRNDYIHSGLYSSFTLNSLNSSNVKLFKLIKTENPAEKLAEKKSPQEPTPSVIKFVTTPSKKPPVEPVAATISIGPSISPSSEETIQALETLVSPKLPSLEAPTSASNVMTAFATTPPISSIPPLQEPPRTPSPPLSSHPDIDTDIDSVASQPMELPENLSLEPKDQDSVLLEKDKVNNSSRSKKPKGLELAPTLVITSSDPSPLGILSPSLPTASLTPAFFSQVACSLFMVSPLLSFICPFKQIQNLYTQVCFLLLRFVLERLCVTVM
# Summary of the method: as §1
# ETV2 = target: T10, ETV2 (Homo sapiens, UniProt O00321 1-342); conditions: protein: recombinant; tags: N-terminal GST; dsDNA, one strand shown
# T10 sequence: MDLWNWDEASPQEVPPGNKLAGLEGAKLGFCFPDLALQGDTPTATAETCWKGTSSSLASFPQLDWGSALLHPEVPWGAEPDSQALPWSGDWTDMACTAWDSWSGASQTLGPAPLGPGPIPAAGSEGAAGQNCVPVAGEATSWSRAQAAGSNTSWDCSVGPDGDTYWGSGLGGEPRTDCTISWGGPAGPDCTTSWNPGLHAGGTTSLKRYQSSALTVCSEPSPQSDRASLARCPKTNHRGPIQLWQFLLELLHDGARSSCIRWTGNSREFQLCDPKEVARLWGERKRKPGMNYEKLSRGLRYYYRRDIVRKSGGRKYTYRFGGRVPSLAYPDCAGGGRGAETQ
# Summary of the method: as §1
# ELF3 = target: T11, ELF3 (Homo sapiens, UniProt P78545 1-371); conditions: protein: recombinant; tags: N-terminal GST; dsDNA, one strand shown
# T11 sequence: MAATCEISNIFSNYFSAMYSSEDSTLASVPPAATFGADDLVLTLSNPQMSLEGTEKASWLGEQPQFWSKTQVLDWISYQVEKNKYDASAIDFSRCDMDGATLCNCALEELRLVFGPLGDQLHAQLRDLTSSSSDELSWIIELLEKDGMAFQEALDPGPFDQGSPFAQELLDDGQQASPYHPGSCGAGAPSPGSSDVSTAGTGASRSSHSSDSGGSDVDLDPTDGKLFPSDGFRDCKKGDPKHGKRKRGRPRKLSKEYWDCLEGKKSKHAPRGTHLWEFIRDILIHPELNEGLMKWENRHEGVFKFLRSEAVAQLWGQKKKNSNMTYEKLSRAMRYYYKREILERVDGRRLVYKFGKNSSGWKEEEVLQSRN
# Summary of the method: as §1
# CRX = CRX (Homo sapiens, UniProt O43186 1-299); conditions: protein: recombinant; tags: N-terminal GST; dsDNA, one strand shown
# Summary of the method: as §1
# ETV1 = ETV1 (Homo sapiens, UniProt P50549 1-477); conditions: protein: recombinant; tags: N-terminal GST; dsDNA, one strand shown
# Summary of the method: as §1
# ETV5, sequence (P41161 whole entry): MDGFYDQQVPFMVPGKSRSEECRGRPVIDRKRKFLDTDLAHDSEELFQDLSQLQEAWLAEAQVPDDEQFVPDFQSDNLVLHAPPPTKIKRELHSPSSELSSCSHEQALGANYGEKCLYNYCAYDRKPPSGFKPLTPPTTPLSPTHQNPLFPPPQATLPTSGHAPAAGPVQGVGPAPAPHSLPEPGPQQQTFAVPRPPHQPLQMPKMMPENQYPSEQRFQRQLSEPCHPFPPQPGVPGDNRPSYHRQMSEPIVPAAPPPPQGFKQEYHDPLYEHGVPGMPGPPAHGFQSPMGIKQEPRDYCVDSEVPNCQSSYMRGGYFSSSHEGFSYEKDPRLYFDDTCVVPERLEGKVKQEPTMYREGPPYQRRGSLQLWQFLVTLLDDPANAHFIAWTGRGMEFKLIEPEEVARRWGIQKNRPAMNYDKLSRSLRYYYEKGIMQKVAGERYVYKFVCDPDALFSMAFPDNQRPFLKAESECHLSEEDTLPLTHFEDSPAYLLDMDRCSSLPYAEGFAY
# CRX, sequence (O43186 whole entry): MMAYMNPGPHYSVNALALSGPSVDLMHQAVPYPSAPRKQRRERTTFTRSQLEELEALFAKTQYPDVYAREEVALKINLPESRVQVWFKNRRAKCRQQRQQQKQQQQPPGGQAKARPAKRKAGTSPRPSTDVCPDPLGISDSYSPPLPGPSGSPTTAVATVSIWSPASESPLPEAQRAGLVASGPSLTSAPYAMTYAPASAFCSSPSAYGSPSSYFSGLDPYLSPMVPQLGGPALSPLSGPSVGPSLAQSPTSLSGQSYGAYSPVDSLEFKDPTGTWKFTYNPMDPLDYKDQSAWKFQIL
# ETV1, sequence (P50549 whole entry): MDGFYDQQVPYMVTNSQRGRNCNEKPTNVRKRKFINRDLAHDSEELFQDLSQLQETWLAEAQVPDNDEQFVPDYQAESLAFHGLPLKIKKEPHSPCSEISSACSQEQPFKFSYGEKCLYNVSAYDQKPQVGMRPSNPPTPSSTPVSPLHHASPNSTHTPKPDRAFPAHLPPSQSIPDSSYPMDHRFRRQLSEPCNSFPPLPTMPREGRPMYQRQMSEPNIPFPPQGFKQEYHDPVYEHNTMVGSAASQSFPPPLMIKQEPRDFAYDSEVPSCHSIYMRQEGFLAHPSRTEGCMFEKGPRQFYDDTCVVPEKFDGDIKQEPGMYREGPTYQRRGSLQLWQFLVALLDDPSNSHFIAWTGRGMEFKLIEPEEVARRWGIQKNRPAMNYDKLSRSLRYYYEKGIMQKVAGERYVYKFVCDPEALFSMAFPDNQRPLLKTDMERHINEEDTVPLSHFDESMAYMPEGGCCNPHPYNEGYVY
# SPIB, sequence (Q01892 whole entry): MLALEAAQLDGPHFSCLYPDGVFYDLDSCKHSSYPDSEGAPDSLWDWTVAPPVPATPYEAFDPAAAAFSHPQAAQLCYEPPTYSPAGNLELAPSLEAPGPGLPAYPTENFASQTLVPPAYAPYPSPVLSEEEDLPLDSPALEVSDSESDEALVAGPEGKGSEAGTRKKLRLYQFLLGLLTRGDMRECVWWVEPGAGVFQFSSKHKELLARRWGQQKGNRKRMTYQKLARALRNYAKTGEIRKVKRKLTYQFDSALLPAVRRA
# ELF1, sequence (P32519 whole entry): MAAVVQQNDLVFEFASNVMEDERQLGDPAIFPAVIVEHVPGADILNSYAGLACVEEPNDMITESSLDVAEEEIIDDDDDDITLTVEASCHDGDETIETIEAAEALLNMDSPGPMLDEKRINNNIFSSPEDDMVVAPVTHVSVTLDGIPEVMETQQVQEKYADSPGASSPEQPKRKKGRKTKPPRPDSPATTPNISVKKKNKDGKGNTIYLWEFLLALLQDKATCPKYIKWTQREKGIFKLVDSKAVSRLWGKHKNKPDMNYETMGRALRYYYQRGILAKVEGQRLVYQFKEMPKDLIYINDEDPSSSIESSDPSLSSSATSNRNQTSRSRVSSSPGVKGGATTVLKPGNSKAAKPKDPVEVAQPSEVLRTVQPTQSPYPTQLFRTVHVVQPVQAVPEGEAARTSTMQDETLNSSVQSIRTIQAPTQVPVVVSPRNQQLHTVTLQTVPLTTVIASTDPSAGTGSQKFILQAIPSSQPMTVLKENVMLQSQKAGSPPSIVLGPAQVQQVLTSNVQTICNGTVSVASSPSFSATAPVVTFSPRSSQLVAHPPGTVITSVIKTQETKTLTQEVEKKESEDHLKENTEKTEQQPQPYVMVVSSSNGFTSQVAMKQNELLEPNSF
# HSF1, sequence (Q00613 whole entry): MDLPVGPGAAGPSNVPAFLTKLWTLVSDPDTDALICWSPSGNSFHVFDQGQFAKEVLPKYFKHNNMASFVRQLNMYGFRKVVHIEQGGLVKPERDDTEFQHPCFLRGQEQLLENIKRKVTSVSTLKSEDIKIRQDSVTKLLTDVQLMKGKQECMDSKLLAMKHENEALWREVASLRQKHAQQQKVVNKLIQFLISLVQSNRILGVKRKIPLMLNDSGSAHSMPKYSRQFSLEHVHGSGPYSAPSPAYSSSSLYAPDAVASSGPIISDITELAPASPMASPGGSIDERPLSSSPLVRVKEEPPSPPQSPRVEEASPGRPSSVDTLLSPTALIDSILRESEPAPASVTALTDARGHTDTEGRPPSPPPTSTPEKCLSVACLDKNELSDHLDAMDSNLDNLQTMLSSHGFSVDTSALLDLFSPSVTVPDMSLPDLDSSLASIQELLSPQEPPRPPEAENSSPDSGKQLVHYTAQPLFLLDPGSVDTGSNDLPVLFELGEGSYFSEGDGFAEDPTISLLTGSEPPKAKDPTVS
# ELF4, sequence (Q99607 whole entry): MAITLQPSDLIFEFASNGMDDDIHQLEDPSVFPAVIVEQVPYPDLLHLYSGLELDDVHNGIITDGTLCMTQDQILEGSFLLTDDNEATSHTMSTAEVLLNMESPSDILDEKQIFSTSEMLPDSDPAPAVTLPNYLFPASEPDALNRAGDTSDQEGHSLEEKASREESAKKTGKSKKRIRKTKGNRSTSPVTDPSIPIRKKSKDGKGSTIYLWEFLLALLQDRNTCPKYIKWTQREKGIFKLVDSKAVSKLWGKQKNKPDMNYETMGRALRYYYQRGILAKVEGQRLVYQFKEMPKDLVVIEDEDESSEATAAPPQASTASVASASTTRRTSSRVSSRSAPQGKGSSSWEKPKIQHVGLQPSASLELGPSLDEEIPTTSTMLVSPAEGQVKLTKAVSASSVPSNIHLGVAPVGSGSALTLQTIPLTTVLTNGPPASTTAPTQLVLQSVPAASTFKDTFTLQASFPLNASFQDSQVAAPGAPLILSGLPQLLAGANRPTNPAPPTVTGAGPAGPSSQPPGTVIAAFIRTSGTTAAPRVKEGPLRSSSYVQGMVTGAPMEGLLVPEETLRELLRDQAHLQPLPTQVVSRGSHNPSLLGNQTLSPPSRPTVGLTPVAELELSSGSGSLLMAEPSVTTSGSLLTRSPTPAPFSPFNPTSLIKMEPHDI
sequence,measurement,setting,value
ATATTC,binding signal,FLI1,"1.24 fold enrichment (6-mer frequency, TF over GST control)"
same,binding signal,ELK1,"1.2 fold enrichment (6-mer frequency, TF over GST control)"
same,binding signal,GABPA,"1.24 fold enrichment (6-mer frequency, TF over GST control)"
same,binding signal,ERG,"1.18 fold enrichment (6-mer frequency, TF over GST control)"
same,binding signal,ELF1,"1.28 fold enrichment (6-mer frequency, TF over GST control)"
same,binding signal,EHF,"1.19 fold enrichment (6-mer frequency, TF over GST control)"
same,binding signal,SPI1,"1.19 fold enrichment (6-mer frequency, TF over GST control)"
same,binding signal,SPIB,"1.22 fold enrichment (6-mer frequency, TF over GST control)"
same,binding signal,ELK3,"1.14 fold enrichment (6-mer frequency, TF over GST control)"
same,binding signal,FEV,"1.19 fold enrichment (6-mer frequency, TF over GST control)"
same,binding signal,ETV5,"1.27 fold enrichment (6-mer frequency, TF over GST control)"
same,binding signal,HSF1,"2.2 fold enrichment (6-mer frequency, TF over GST control)"
same,binding signal,SPIC,"1.3 fold enrichment (6-mer frequency, TF over GST control)"
same,binding signal,ELF4,"1.29 fold enrichment (6-mer frequency, TF over GST control)"
same,binding signal,ELK4,"1.31 fold enrichment (6-mer frequency, TF over GST control)"
same,binding signal,ETV2,"1.22 fold enrichment (6-mer frequency, TF over GST control)"
same,binding signal,ELF3,"1.38 fold enrichment (6-mer frequency, TF over GST control)"
same,binding signal,CRX,"1.51 fold enrichment (6-mer frequency, TF over GST control)"
same,binding signal,ETV1,"1.26 fold enrichment (6-mer frequency, TF over GST control)"
